These results are taken from PubChem BioAssay (Tox21).

Assay [1] is described as follows: qHTS assay for small molecule agonists of the p53 signaling pathway (AID 651631; calls by dose curve; further: nearly all actives have a fitted effect of over 15% in size; further: potency means the concentration at half of the fitted maximal effect). Put shortly: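 HCT-116 cells carrying a stable p53 response element–beta-lactamase reporter were plated, rested 5 h at 37 °C, then exposed to compound in DMSO for 16 h at 37 °C; reporter activity was read as FRET substrate fluorescence after 2 h at room temperature.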
Assay [2] can be described thus: qHTS assay for small molecules that induce genotoxicity in human embryonic kidney cells expressing luciferase-tagged ATAD5 (AID 651632). Further: nearly all actives have a fitted effect of over 15% in size. Put shortly: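 Reporter cells (HEK293T) express luciferase-tagged ATAD5, a protein that accumulates after DNA damage. Treat 16 hr at 37C/5% CO2, add Amplite, wait 30 min at RT, and read luminescence.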
Background: In qHTS, concentration-response curves come from the screen itself.

Assay [3] can be described thus: qHTS assay for small molecules that induce genotoxicity in human embryonic kidney cells expressing luciferase-tagged ATAD5 - cell viability (AID 651634; calls by dose curve; further: nearly all actives have a fitted effect of over 25% in size; further: potency means the concentration at half of the fitted maximal effect). Put shortly:
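Seeding of 2,000 HEK293T ATAD5-luciferase cells per well preceded pin-tool compound transfer. Plates sat 15.5 hr at 37C under 5% CO2, then fluorescence was read after 30 min with CellTiter-Fluor.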

Assay [4] can be described thus: qHTS assay to test for compound auto fluorescence at 590 nm (red) in HepG2 cells (AID 720674). Put shortly:
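Compound auto-fluorescence is scored relative to Rose Bengal sodium, measured at 540/590 nm in live HepG2 cultures after 1 hr compound contact (37 C, 5% CO2).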

A short description of assay [5]: qHTS assay to test for compound auto fluorescence at 535 nm (green) in HepG2 cells (AID 720675).
Assay [6] is described as follows: qHTS assay to test for compound auto fluorescence at 590 nm (red) in HEK293 cells (AID 720679). In short, it runs like this: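 Each well held 2,000 HEK293 cells in medium containing 10% dialyzed FBS. Following 4-5 hr attachment at 37C, 23 nL test compound or DMSO was added; plates sat overnight, and red fluorescence (540/590nm) was recorded.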
A short description of assay [7]: qHTS assay for small molecule disruptors of the mitochondrial membrane potential (AID 720635). Further: potency means the concentration at half of the fitted maximal effect. Put shortly:
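HepG2 cells (2,000/well) attached overnight at 37C, then took compound for 1 hr at 37C, 5% CO2. Mito-MPS dye was added for 30 min; fluorescence was read at 490/535 nm (monomers) and 540/590 nm (aggregates).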

The nature of assay [8]: qHTS assay to test for compound auto fluorescence at 460 nm (blue) in HEK293 cells (AID 720678). In short, it runs like this:
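Cells were seeded and left to adhere for 4-5 hr at 37C. Compounds were then pin-transferred. After an overnight incubation at 37C under 5% CO2, intrinsic fluorescence at 405/460 nm was measured and referenced to triamterene.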

A short description of assay [9]: qHTS assay for small molecule disruptors of the mitochondrial membrane potential - cell viability (AID 720634; calls by dose curve;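 further: human HepG2 liver cancer cells; series mostly up to about 83 µM; nearly all actives have a fitted effect of over 20% in size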). Put shortly: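 Measuring cytotoxicity alongside mitochondrial potential, the screen quantified ATP by luminescence in HepG2 cells after 1 hr compound incubation and a 30 min room-temperature CellTiter-Glo step.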
The nature of assay [10]: qHTS assay for small molecule agonists of the p53 signaling pathway - cell viability (AID 651633; calls by dose curve; further: series mostly up to about 83 µM; nearly all actives have a fitted effect of over 30% in size). Put shortly: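 p53RE-bla cells, seeded at 4,000 per well and rested 5 h at 37 C/5% CO2, received compounds in DMSO for 16 h at 37 C. CellTiter-Glo was then added, and luminescence was read after 30 min at room temperature to gauge cytotoxicity.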

Values without a mark were called inactive. Inconclusive results are not listed. Activity calls are given as the source filed them. Unless noted, the call rests on the fitted dose curve; in most records, active means well fitted curve in the direction sought with a large enough effect in the repeat runs; inconclusive means weak or mixed curves; inactive means no such curve, though single readings can be large; an effect the other way counts as inactive or inconclusive.
On the % scale 0 is the no-effect control and ±100 the full control effect.

Take `CC(C)COC(=O)COc1cc(Cl)c(Cl)cc1Cl`: the Potency entry in assay [1], in [2] and in [3] was “inactive” in each case. Also, the result in [4], in assay [5] and in assay [6] was inactive.

With `CC1CCCC(=O)C1=O` (stereo unspecified), the Potency result in assay [1], in [2], in assay [3], in assay [7] and in [8] was “inactive” each time. Moreover, the molecule was called inactive in [4], in assay [5] and in assay [6].

For the molecule `O=C(O)CCS`, the Potency entry in assay [1], in [2], in assay [3] and in assay [8] was “inactive” each time. The molecule was called inactive in [4], in assay [5] and in assay [6].

For `CC(C)(C)NCC(O)COc1cccc2c1C[C@H](O)[C@H](O)C2` (stereo partly specified), the Potency entry in assay [1], in assay [2] and in assay [3] was “inactive” throughout. In addition, the molecule was classed as inactive in assay [9]. In assay [4], the fluorescence, relative to Rose Bengal is 0.0921% [at 18.6 µM]. Also, the fluorescence, % of fluorescein control in assay [5] was 0.0163% [at 18.6 µM]. The fluorescence, % of triamterene in [8] is 0.0252% [at 18.6 µM]. The fluorescence, % of fluorescent control in [6] was -0.0478% [at 18.6 µM].

For the molecule `Nc1ccc(S(=O)(=O)NCc2ccccc2)cc1`, the Potency entry in assay [1], in [10], in [3], in assay [7] and in assay [8] was “inactive” each time. The molecule was classed as inactive in [9], in assay [4], in assay [5] and in assay [6].

For `CCOCCC(=O)OCC`, the Potency result in [1], in assay [2], in assay [3] and in assay [8] was “inactive” throughout. Moreover, the outcome in assay [4] and in assay [6] was inactive.

As to `O=C(C(=O)c1ccco1)c1ccco1`, the Potency entry in [1], in assay [2], in [3] and in assay [8] was “inactive” throughout. The result in assay [9], in assay [4], in assay [5] and in [6] was inactive.

For `CC(C)N(C)C`, the Potency entry in assay [1], in assay [2] and in [3] was “inactive” in each case. Also, the result in assay [9], in [4], in assay [5] and in assay [6] was inactive.

Consider `CN(C)CC/C=C1\c2ccccc2Sc2ccc(Cl)cc21`, for which the Potency in assay [1] was 15 µM (active). Also, the Potency entry in assay [2], in assay [3] and in assay [8] was “inactive” throughout. For the same molecule, the outcome in [9], in [4], in assay [5] and in [6] was inactive.

Take `CC(=O)OCC1=C(C(=O)O)N2C(=O)[C@@H](NC(=O)CSc3ccncc3)[C@H]2SC1`: the Potency entry in [2], in [10], in assay [3], in [7] and in [8] was “inactive” in each case. The result in [9], in assay [4], in assay [5] and in assay [6] was inactive.

As for `CC(C)(O)CCc1ccccc1`, the Potency result in [1], in assay [10], in [3], in assay [7] and in assay [8] was “inactive” each time. Moreover, the outcome in [9], in [4], in [5] and in assay [6] was inactive.

For the molecule `CC(C)(C)C1(CCc2ccc(Cl)cc2)CO1` (stereo unspecified), the Potency result in [2], in assay [10], in [3] and in assay [8] was “inactive” throughout. For the same molecule, the result in assay [9], in assay [4], in [5] and in [6] was inactive. The Potency in [7] is 19.3 µM (active).

Consider `O=C(O)CCC(=O)OC[C@@H](NC(=O)C(Cl)Cl)[C@H](O)c1ccc([N+](=O)[O-])cc1`, for which the Potency entry in assay [1], in [3], in assay [7] and in [8] was “inactive” in each case. For the same molecule, the outcome in assay [9], in assay [4], in [5] and in assay [6] was inactive.

In the case of `COc1ccc(C)cc1`, the Potency entry in assay [1], in assay [10], in assay [3] and in assay [8] was “inactive” throughout. Besides, the call in assay [9], in assay [4], in assay [5] and in [6] was inactive.

Take `COc1ccc(-n2nc(C(F)F)cc2-c2ccc(S(C)=O)cc2)cc1` (stereo unspecified): the Potency result in assay [1], in [3], in assay [7] and in assay [8] was “inactive” throughout. For the same molecule, the call in assay [9], in [4], in [5] and in assay [6] was inactive.

For `Nc1ccc(N=Nc2ccc(N)cc2)cc1`, the Potency entry in assay [1] and in assay [10] was “inactive” throughout. Further, the Potency in assay [3] was 27.3 µM (active); in assay [7] it was 6.85 µM (active). Besides, the result in assay [9], in assay [4] and in [6] was inactive.

Turning to `C/C(C=O)=C\c1ccccc1`, the Potency entry in [2], in assay [10], in assay [3], in assay [7] and in [8] was “inactive” throughout. The result in [9], in assay [4], in [5] and in [6] was inactive.

On to `O=c1[nH]c2cc(C(F)(F)F)c(N3CCOCC3)cc2n(CP(=O)(O)O)c1=O`, for which the Potency entry in [1], in assay [3], in [7] and in [8] was “inactive” each time. Besides, the outcome in [9], in [4], in assay [5] and in assay [6] was inactive.

For `COC1CCC=CO1` (stereo unspecified), the Potency entry in assay [2], in [10], in assay [3], in assay [7] and in assay [8] was “inactive” each time. Also, the molecule was classed as inactive in [9], in assay [4], in [5] and in assay [6].
